The list is not random: actives were taken first. Their share in the collection is about 2.2%.
A549 viability: Nrf2 qHTS screen for inhibitors: counterscreen for cytotoxicity; A549 ARE-Fluc cells, CellTiter-Fluor viability, 18-24 h; Potency, µM (series often up to 46 µM), inactives show at the highest dose activity change, negative = cytotoxicity, usual class: inhibitors; 390,000 tested, 0.16% active; AID 504648, 2011; further: on the % scale 0 is the no-effect control and ±100 the full control effect
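A549 ARE_Fluc cells in 5% FBS OPTI-MEM were exposed to compounds in concentration-response for 18-24 h at 37 deg C. Viability was read by CellTiter-Fluor fluorescence (Ex 405/Em 525) after 30 min, before the luciferase read.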
Pin1 inhibitor: qHTS Assay to Find Inhibitors of Pin1; Peptidyl-prolyl cis-trans isomerase NIMA-interacting 1 (Homo sapiens), Q13526; Pin1 FP peptide displacement, HiFluor488, 10 min; Potency, µM (top dose mostly 115 µM), without a hit: top-dose activity, negative = inhibition, most hits filed as inhibitors; 390,000 tested, 0.009% active; AID 504891, 2011; active means well fitted inhibition curve with a large enough effect in the polarisation, with a control signal flat, not every such curve was filed as active; inconclusive means small, poorly fitted or top-dose-only effect, or effect the other way, or a change in a side signal; inactive means no such curve, though single readings can be large or run the other way; the % refers to the polarisation; further: on the % scale 0 is the no-effect control and ±100 the full control effect
Target sequence (Q13526 whole entry, looked up): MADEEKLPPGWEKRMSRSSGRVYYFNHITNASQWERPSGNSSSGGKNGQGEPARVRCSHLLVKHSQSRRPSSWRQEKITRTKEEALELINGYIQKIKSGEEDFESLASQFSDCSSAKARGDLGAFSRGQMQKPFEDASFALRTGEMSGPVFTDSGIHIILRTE
Nrf2 ARE act: qHTS of Nrf2 Activators; AREc32 ARE-luciferase reporter (MCF7-derived line), luminescence, 24 h; Potency, µM (top dose mostly 46.1 µM), without a hit: at the top dose activation, actives largely listed as activators; 410,000 tested, 0.31% active; AID 624171, 2012; further: % of control where 0% means no effect; nearly all actives have a fitted effect of over 65% in size
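ARE activation measured as luciferase luminescence (Steady-Glo, 30 min RT) in AREc32_Fluc cells after 24 hr compound exposure at 37 deg C, 5% CO2; cells seeded overnight at 1000/well in OPTI-MEM, 5% FBS.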
Nrf2 inh: Nrf2 qHTS screen for inhibitors. A549 ARE-Fluc reporter, luciferase luminescence, 18-24 h. Potency, µM (series often up to 46 µM), for inactives: at the highest dose activity change, negative = inhibition, usual class: inhibitors. 360,000 tested, 2.1% active; further: on the % scale 0 is the no-effect control and ±100 the full control effect; nearly all actives have a fitted effect of over 60% in size
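Nrf2 activity is the BugLite luminescence, read 15 min after reagent at room temperature, following CellTiter-Fluor cytotoxicity readout (30 min, 37C). Compound titrations were applied for 18-24 h to 5000 A549 ARE_Fluc cells/well in 5% FBS OPTI-MEM.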
The depositor's hits bear a star; ? = inconclusive; . = not tested or not shown. Unless noted, the call rests on the fitted dose curve; in most records, active means well fitted curve in the direction sought with a large enough effect; inconclusive means small, poorly fitted or top-dose-only effect, or another doubt; inactive means no such curve, though single readings can be large; an effect the other way counts as inactive or inconclusive. Potency means the concentration at half of the fitted maximal effect.

SMILES	A549 viability	Pin1 inhibitor	Nrf2 ARE act	Nrf2 inh
Cc1ccc(-c2cc(-c3ccccc3)cc(-c3ccccc3)[n+]2-c2ccccc2)cc1	?	5%	-3%	18µM*
C=CCCC[C@@H]1OC(=O)CNC(=O)C([C@@H](C)CC)NC(=O)[C@@H]2CCCN2C(=O)C([C@@H](C)CC)OC(=O)[C@H](Cc2ccccc2)N(C)C(=O)[C@H](C(C)C)NC(=O)C1(C)C (some centres undefined)	.	.	-2%	.
O=C(Nc1ccc2oc(-c3cccnc3)nc2c1)c1ccc(-c2cccc(Cl)c2)o1	1%	56%	4%	?
CCC(=NCCc1ccccc1)c1c(O)n(C)c(=O)n(C)c1=O	2%	1%	1%	21µM*
Cc1cc(=O)n(-c2ccccc2)n1C	-3%	-1%	0%	?
CC(C)C(=O)Nc1ccc([N+](=O)[O-])c(C(F)(F)F)c1	-5%	0%	4%	?
CCN(CC(=O)Nc1ccccc1C(F)(F)F)C(=O)CCSc1ccc(F)cc1	-17%	0%	2%	?
CC(C)(C)c1ccc(C(=O)Nc2ccc3nc(SCC(=O)N4CCCC4)sc3c2)cc1	?	9%	-3%	15µM*
CCOc1ccc(-c2cn3c(n2)sc2cc(C(=O)N4CCCC(C)C4)ccc23)cc1 (centres undefined)	0%	?	0%	10%
COC(=O)C1=C(c2ccc(-c3ccccc3)c(F)c2)C[C@@H]2CC[C@H]1N2C(=O)NCCOc1ccccc1Cl	-20%	16%	0%	16µM*
C[n+]1c(-c2ccccc2)c2cc(N)ccc2c2ccc(N)cc21	?	?	-3%	1.8µM*
N=C1/C(=C\c2ccc(OC(=O)c3ccccc3Cl)cc2)C(=O)N=C2SC(N3CCOCC3)=NN12	-14%	?	5%	?
CC12CCC(=O)C=C1CCC1C2CCC2(C)C(O)CCC12 (centres undefined)	0%	-9%	0%	-10%
O=c1[nH]c(=O)n(CCC2=CCCCC2)c(O)c1/C=N/Nc1cccc2ccccc12	1%	?	1%	9%
c1ccc(-c2cc(-c3ccccc3)[n+](-c3ccccc3)c(-c3ccccc3)c2)cc1	?	8%	-3%	?
C=CCn1c(O)c(C=Nc2ccc(N(CC)CC)cc2)c(=O)[nH]c1=O	-11%	?	5%	3.3µM*
C[C@H]1CC[C@@H]2[C@@H](C)[C@H]3C(C[C@H]4C5CC[C@H]6C[C@@H](O)CC[C@]6(C)C5CC[C@]34C)N2C1 (some centres undefined)	1%	2%	.	18%
CCc1ccc(Nc2nc3c(S(=O)(=O)c4ccc(C)cc4)nnn3c3ccsc23)cc1	-12%	1%	1%	?
Cc1oc(-c2ccc(Cl)cc2)nc1CN1CCC(C(=O)NCCCN2CCN(c3cccc(Cl)c3)CC2)CC1	-9%	-1%	4%	?
COc1ccc2cc1Oc1ccc(cc1)C[C@H]1c3cc(c(OC)cc3CCN1C)Oc1c(OC)c(OC)cc3c1[C@H](C2)N(C)CC3	6.5µM*	-1%	6%	?
Cc1cc(C)cc(NC(=O)Cn2cc(C(=O)c3cccs3)c3ccccc32)c1	-17%	22%	0%	16µM*
Cn1cnc([N+](=O)[O-])c1Sc1ccc([N+](=O)[O-])cc1	?	-4%	18%	9.2µM*
Cc1ccc(Sc2ccc(N3CCCC(C(=O)Nc4ccc(Cl)cc4)C3)nn2)cc1 (centres undefined)	-14%	15%	0%	?
CC(=O)C1C(N2CC2)CC2C3CCC4=CC(=O)CCC4(C)C3CCC21C (centres undefined)	16µM*	-8%	1%	-16%
O=c1[nH]c(=O)n(CCC2=CCCCC2)c(O)c1/C=N/Nc1ccccc1	-13%	35%	0%	23µM*
CC(C)c1ccc(NC(=O)Cn2c(=O)oc3cc(S(=O)(=O)N4CCCC4)ccc32)cc1	-11%	-1%	-1%	21µM*

Screening results from PubChem BioAssay.
